Assay results as given in the supplement of paper PMC3334620.
The full ranking holds about 33,000 sequences; the median of “E-score (-0.5 to 0.5)” is about -0.036, and the highest 2% start at about 0.37. The sample as a whole holds a higher share of the highest values than the screen did.

Each sequence was assayed against T1, Yer064c (UniProt P40041) (assay: PBM E-score (8-mer binding enrichment) (E-score (-0.5 to 0.5)); higher = stronger / more preferred TF binding). Conditions: protein concentration: 200 nM; construct: GST-full length.
T1 sequence: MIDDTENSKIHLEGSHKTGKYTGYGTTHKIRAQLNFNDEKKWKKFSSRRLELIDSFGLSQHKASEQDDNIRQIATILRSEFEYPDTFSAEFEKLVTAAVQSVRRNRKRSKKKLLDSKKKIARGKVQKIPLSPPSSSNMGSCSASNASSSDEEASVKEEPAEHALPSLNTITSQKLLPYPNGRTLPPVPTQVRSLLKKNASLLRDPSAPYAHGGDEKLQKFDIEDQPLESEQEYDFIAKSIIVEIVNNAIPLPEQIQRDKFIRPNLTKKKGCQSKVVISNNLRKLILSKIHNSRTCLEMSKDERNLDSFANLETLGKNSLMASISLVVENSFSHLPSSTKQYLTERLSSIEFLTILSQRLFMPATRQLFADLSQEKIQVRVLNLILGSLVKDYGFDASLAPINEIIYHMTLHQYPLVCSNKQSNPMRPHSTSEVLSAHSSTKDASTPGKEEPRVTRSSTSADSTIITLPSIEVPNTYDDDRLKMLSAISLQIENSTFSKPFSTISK
Method: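 Universal 'all 10-mer' protein binding microarrays (Agilent AMADID 015681) probed with GST-tagged S. cerevisiae TFs (full-length or DBD) made by in vitro transcription/translation (PURExpress), about 100-200 nM. Bound TF was detected with fluorescent anti-GST. Each ungapped 8-mer (which stands for itself and its reverse complement) is scored by the PBM enrichment score (E-score), a modified Wilcoxon-Mann-Whitney statistic from -0.5 to +0.5, computed with the Universal PBM Analysis Suite. Scale: above 0.35 generally sequence-specific binding.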

Row | Sequence | PBM E-score
1 | GCTCACAA | 0.0192
2 | TCCCTTCA | 0.091
3 | CGAACTCA | 0.225
4 | GGGTATAA | -0.108
5 | CATAGTAA | 0.212
6 | ACCAACGA | -0.0117
7 | CGCGAGCC | 0.0358
8 | AATGGAGA | -0.0502
9 | GGCCGGAA | -0.146
10 | TCAACAGA | 0.211
11 | AGTGAAAT | 0.143
12 | ATCACAGG | 0.166
13 | CGCCGAAA | -0.059
14 | GGTGTCGA | 0.046
15 | CGTCGTCA | -0.142
16 | TGATTGAA | 0.333
17 | ACGGAGTG | -0.215
18 | CATAGTCC | 0.304
19 | ACGAAGGG | -0.192
20 | AGGAGTGA | 0.105
21 | TCTAATCA | 0.386
22 | ATTCAGTG | 0.214

Row | Sequence | PBM E-score
23 | ACTCGAAC | 0.136
24 | CCTGCCAG | -0.212
25 | AACTCATC | 0.33
26 | CAAGTCAG | 0.306
27 | CTTACGTA | 0.131
28 | ATTCCAGG | 0.118
29 | AGTGACGG | -0.0747
30 | TGAAGCCA | 0.114
31 | GAGACTGA | 0.28
32 | AAATCATA | 0.387
33 | CGCTGAAC | -0.0322
34 | ATTCTTCC | -0.102
35 | ACTCAAGG | 0.29
36 | AATGACCA | 0.0838
37 | AGTCACGC | 0.469
38 | AGTCAACT | 0.424
39 | CGTACGCA | -0.195
40 | AAATAGTT | -0.0372
41 | ATGGTTAA | 0.391
42 | GAGTCGCA | 0.438
43 | AACTACGC | 0.0819
44 | CCCAGTCA | 0.316

Row | Sequence | PBM E-score
45 | ACTCATTC | 0.394
46 | ATAGTCGG | 0.256
47 | CGACTCAG | 0.45
48 | CTTTGTAA | 0.173
49 | CCCATCTA | -0.0727
50 | ACCCTCAC | -0.132
51 | AAGCCAGC | -0.181
52 | AAGAATCA | 0.392
53 | CTCACGCC | 0.172
54 | TGATTCCA | 0.398
55 | ACGTCATG | 0.21
56 | CGTTAGTC | 0.45
57 | AGACTACC | 0.354
58 | ATAGAGAC | 0.0997
59 | TACTCTAA | -0.042
60 | GACTCATC | 0.478
61 | ACTTGACA | 0.0454
62 | CGGGACCA | -0.208
63 | GACTCTTA | 0.428
64 | GATCACTA | 0.135
65 | TGCATTAA | 0.0992
66 | GTTGATTA | 0.381

Row | Sequence | PBM E-score
67 | ACAGCCTA | -0.0814
68 | AAGACTAT | 0.417
69 | CCAGAAAG | 0.0675
70 | TGAGCTAA | 0.189
71 | AGCAGTCA | 0.412
72 | AATGACAG | -0.045
73 | CATTCATA | 0.195
74 | AAACCGGC | -0.0714
75 | CGAGAATA | -0.0825
76 | GGAAGTGA | 0.0158
77 | AGTACACA | 0.239
78 | TAGGGCCA | -0.307
79 | AAACCACA | -0.0212
80 | GATTCAGC | 0.258
81 | AAGGTACG | -0.094
82 | AGAGACAG | -0.0696
83 | GAGTCGCC | 0.439
84 | ACGGAGCG | -0.0547
85 | CTACTTTC | 0.0258
86 | AGTCTCAC | 0.337
